Screens (PubChem)
FAS-TE inh = inhibitors of human fatty acid synthase thioesterase domain | P49327 | recombinant FAS-TE, OMFH fluorogenic substrate, fluorescence endpoint | inhibition, % at 15 µM | 0.67% of 360,000 active | AID 602261;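 active means compounds whose normalised, plate-corrected inhibition of enzyme fluorescence in the single-dose primary screen is 50% or more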
aDG glyco up = alpha-DG glycosylation activation | Pro5-aDG cells, alpha-DG glycosylation AlphaScreen (IIH6); 0% Pro5, 100% B10-LARGE cell signal | activation, % at 10 µM | 0.22% of 360,000 active | AID 624168;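 active means activation of at least 8% versus controls, or a plate z-score of at least 8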;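 further: Pro5 are CHO cells carrying HIG-tagged alpha-DG that lacks glycosylation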
GRIN3A LBD mod = modulators (binders) of human NR3A ligand-binding domain; NR3A LBD differential scanning fluorimetry, Tm shift; 0% = protein alone, 100% = glycine-bound protein; Tm shift relative to glycine control, % at 25 µM; 2.5% of 340,000 active;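 active means melting temperature shift of at least 10% of the positive control shift, at one fixed dose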
ADAM10 inh = ADAM10 inhibition, QFRET primary screen | O14672 | recombinant ADAM10, EDANS/DABCYL FRET peptide cleavage, 3 h | inhibition, % at 7 µM | 0.62% of 370,000 active;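 active means inhibition above a per-campaign cutoff equal to the mean of compounds falling between control-based bounds plus 3 SD, cut at about 20% in these data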
Target sequence (O14672 214-748 limits assumed): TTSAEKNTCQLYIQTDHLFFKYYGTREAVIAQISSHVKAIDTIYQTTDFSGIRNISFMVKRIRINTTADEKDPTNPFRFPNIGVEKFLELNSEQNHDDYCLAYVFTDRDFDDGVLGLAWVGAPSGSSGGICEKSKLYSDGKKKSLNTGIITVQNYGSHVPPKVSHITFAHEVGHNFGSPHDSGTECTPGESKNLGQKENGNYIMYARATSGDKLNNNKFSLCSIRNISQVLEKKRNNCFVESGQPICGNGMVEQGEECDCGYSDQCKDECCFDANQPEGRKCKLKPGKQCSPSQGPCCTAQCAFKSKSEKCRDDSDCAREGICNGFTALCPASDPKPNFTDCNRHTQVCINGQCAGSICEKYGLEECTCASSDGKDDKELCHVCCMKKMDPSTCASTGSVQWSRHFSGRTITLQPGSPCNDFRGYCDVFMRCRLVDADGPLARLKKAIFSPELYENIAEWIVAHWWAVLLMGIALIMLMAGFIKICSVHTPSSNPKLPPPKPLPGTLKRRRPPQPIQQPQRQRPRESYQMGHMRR
ADAM17 inh = inhibitors of human ADAM17; P78536; recombinant ADAM17, EDANS/DABCYL FRET peptide cleavage; inhibition, % at 6.95 µM; 0.83% of 370,000 active; AID 720648;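 active means inhibition above the mean of compounds lying between control limits plus 3 SD, set per campaign, cut at about 8.5% in these data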
ADAM10 confirm = confirmation of inhibitors of human ADAM10. shares compounds with ADAM10 inh. inhibition, % at 6.95 µM. ADAM10 QFRET peptide cleavage, EDANS fluorescence. 1% of 2,100 active;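 active means inhibition above about 20% chosen separately for each screening run, limit read from the data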
ADAM17 ctr = counter-screen for ADAM10 exosite inhibitors: inhibitors of human ADAM17. inhibition, % at 6.95 µM. ADAM17 QFRET peptide cleavage, EDANS fluorescence. shares compounds with ADAM10 inh. AID 743214. 0.5% of 2,100 active;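 active means mean triplicate inhibition above the solvent-only control wells' mean plus 3 SD, cut at about 12% in these data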
ADAM10 counter = ADAM10 inhibition, counter-screen for ADAM17 exosite hits. shares compounds with ADAM17 inh. recombinant ADAM10, EDANS/DABCYL FRET peptide cleavage, 3 h. inhibition, % at 6.95 µM. 47% of 2,900 active;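 active means mean inhibition over the triplicate runs exceeds the activity threshold set in the earlier primary screen, cut at about 20% in these data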
ADAM17 confirm = human ADAM17 inhibition, confirmation; shares compounds with ADAM17 inh; recombinant ADAM17, EDANS/DABCYL QFRET peptide cleavage; inhibition, % at 6.95 µM; 65% of 2,900 active; AID 743257;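 active means mean inhibition across replicates above the hit cutoff set in the primary screen, cut at about 8.5% in these data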
Of the large screens only hits and unclear results are named; the others gave an inactive call (follow-up assays come after a bar, where shown); ! = not confirmed by another sample. Sampled rows, rich in hits. Any-hit rate of the full collection: about 4%.

O=C1C=C(/C=C/C2C=CC=CC2)C[C@@H](c2ccc(Cl)cc2)C1 (stereo not given in full)	ADAM10 inh 26.6, ADAM17 inh 12.8 | ADAM10 confirm inactive | ADAM17 ctr inactive | ADAM10 counter inactive | ADAM17 confirm inactive
COc1ccc2c(c1)C1C=CCC1C(c1cc3c(cc1Br)OCO3)N2 (stereo not given)	ADAM10 inh 22, ADAM17 inh 9.1 | ADAM10 confirm inactive | ADAM17 ctr inactive | ADAM10 counter inactive | ADAM17 confirm inactive
Cc1ccc(C(=O)NC(=S)Nc2ccccc2N2CCCC2)cc1[N+](=O)[O-]	none
CC(C)C[C@@]12C(=O)N(c3cccc(F)c3)C(=O)N1[C@H](c1ccc(Br)cc1)[C@@H]1C(=O)N(C(C)(C)C)C(=O)[C@@H]12	none
Cc1nc2ccccc2c(=O)n1N	none
O=C(Nc1ccccc1)c1cc(C2CCCCN2S(=O)(=O)Cc2cccc(C(F)(F)F)c2)on1 (stereo not given)	ADAM10 inh 30, ADAM17 inh 17 (no result: GRIN3A LBD mod) | ADAM10 confirm inactive | ADAM17 ctr inactive | ADAM10 counter 26 | ADAM17 confirm 11
Cc1ccc(O)c(/C=N/NC(=O)c2[nH]ncc2Br)c1	none
O=C(COCC(=O)Nc1cccc(C(F)(F)F)c1)Nc1cccc(C(F)(F)F)c1	ADAM10 inh 35.2, ADAM17 inh 14.5 | ADAM10 confirm inactive | ADAM17 ctr inactive | ADAM10 counter 41.7 | ADAM17 confirm 17.4
CCOc1ccccc1OCCCCN1CCCC1	none
COc1cccc(C(O)c2nc(-c3ccc(F)cc3OC)cs2)c1 (stereo not given)	ADAM10 inh 30.5, ADAM17 inh 11.2 (no result: GRIN3A LBD mod) | ADAM10 confirm inactive | ADAM17 ctr inactive | ADAM10 counter inactive | ADAM17 confirm 8.8
Cc1ccnc(NC(=O)Cc2ccc(F)cc2)n1	none
Cc1onc(-c2ccccc2Cl)c1C(=O)OCC(=O)c1ccc[nH]1	none
O=C(CN1C(=O)C2C3c4ccccc4C(c4ccccc43)C2C1=O)Nc1cccc(C(=O)O)c1 (stereo not given)	none
COc1ccc(NC(=S)Nc2cc(-c3ccccc3)[nH]n2)cc1Cl	GRIN3A LBD mod 34, ADAM10 inh 32, ADAM17 inh 19 | ADAM10 confirm inactive | ADAM17 ctr inactive | ADAM10 counter 36 | ADAM17 confirm 22
CCCCOC(=O)c1ccc(NC(=O)c2c(Cl)ccc(Cl)c2OC)cc1	ADAM10 inh 22, ADAM17 inh 9.3 | ADAM10 confirm inactive | ADAM17 ctr inactive | ADAM10 counter 22 | ADAM17 confirm 14
O=C(NCCCCc1ccccc1)c1ccccc1Br	none
Cc1ccccc1NC(=S)NC(NC(=O)COc1ccccc1)C(Cl)(Cl)Cl (stereo not given)	none
COc1ccc(-c2nnc(SCc3ccccc3)n2N)cc1	none
COC(=O)C1=C(C)NC(=O)C1(Nc1nccs1)C(F)(F)F (stereo not given)	none
Nc1ncnc2nc(SCc3ccc(Cl)cc3Cl)[nH]c12	none
O=C(NC1CCCC1)C1c2ccccc2OCC(=O)N1Cc1ccco1 (stereo not given)	none (no result: GRIN3A LBD mod)
c1ccc(OCCSc2nc3ccccc3o2)cc1	none
O=C1NC[C@H](c2ccccc2)OC(=O)[C@H](Cc2ccc(F)cc2)CC/C=C/C[C@H]1CC(=O)N(CCO)Cc1ccccc1	ADAM10 inh 24, ADAM17 inh 17 | ADAM10 confirm inactive | ADAM17 ctr inactive | ADAM10 counter 22 | ADAM17 confirm 11
O=C(CCN1C(=O)c2cccc3cccc(c23)C1=O)NCC1CCCO1 (stereo not given)	none
O=C(N/N=C/c1cccnc1)c1cccc(Br)c1	none
Cc1ccccc1S(=O)(=O)N(C)C[C@@H]1OCc2ccccc2-c2c(n(C)c3ccccc23)C(=O)N([C@H](C)CO)C[C@@H]1C	ADAM10 inh 27, ADAM17 inh 9.7 (no result: GRIN3A LBD mod) | ADAM10 confirm inactive | ADAM17 ctr inactive | ADAM10 counter 32 | ADAM17 confirm 16
O=C(Nc1ncc(S(=O)(=O)c2ccc([N+](=O)[O-])cc2)s1)c1cccnc1	none
Cc1ccc(S(=O)(=O)N2CCC(C(=O)NCCCN3CCOCC3)CC2)cc1	none
COc1ccc(N=C2SC(CC(=O)Nc3cccc(Cl)c3)C(=O)N2Cc2ccco2)cc1 (stereo not given)	GRIN3A LBD mod 12, ADAM10 inh 21, ADAM17 inh 14 | ADAM10 confirm inactive | ADAM17 ctr inactive | ADAM10 counter 23 | ADAM17 confirm 16
Cc1ccc(SCCNC(=O)c2ccc(C)c(S(=O)(=O)Nc3cccc(C)c3)c2)cc1	ADAM10 inh 27.0, ADAM17 inh 12.0 | ADAM10 confirm inactive | ADAM17 ctr inactive | ADAM10 counter 30.4 | ADAM17 confirm 17.2
COc1cc(C(O)c2nc(-c3cccc(C(C)C)c3)cs2)ccc1F (stereo not given)	ADAM10 inh 20.1, ADAM17 inh 10.8 (no result: GRIN3A LBD mod) | ADAM10 confirm inactive | ADAM17 ctr inactive | ADAM10 counter 24.2 | ADAM17 confirm 13.4
CCCCC[C@@H](C)N1C[C@@H](COCc2ccccc2)Oc2cc(N3CCC[C@H]3C(N)=O)ccc2S1(=O)=O	ADAM10 inh 27.8, ADAM17 inh 15.5 (no result: GRIN3A LBD mod) | ADAM10 confirm inactive | ADAM17 ctr inactive | ADAM10 counter 22.5 | ADAM17 confirm 14.0
O=S(=O)(c1ccc(NC(=S)NCCC(c2ccccc2)c2ccccc2)cc1)N1CCOCC1	GRIN3A LBD mod 16, ADAM10 inh 21, ADAM17 inh 15 | ADAM10 confirm inactive | ADAM17 ctr inactive | ADAM10 counter 31 | ADAM17 confirm 17
Cc1nc(N2CCC(C)CC2)c(C#N)c(C)c1[N+](=O)[O-]	none
Cc1cc(C(=O)COC(=O)CC2Sc3ccccc3NC2=O)c(C)n1-c1ccccc1 (stereo not given)	ADAM10 inh 27.6, ADAM17 inh 17.8 | ADAM10 confirm inactive | ADAM17 ctr inactive | ADAM10 counter 20.8 | ADAM17 confirm 11.9
Cc1cc2oc(=O)cc(-c3ccccc3)c2c(C)c1-c1ccc(O)cc1	ADAM10 inh 33, ADAM17 inh 16 | ADAM10 confirm inactive | ADAM17 ctr inactive | ADAM10 counter inactive | ADAM17 confirm 13
